11 compounds from PubChem BioAssay can be followed below.

Each structure is given as a SMILES string.

The target of the assay is Dickkopf-related protein 1 (Homo sapiens) (UniProt O94907). In words: small molecules binding DKK1 protein – biochemical, small-molecule microarray, 635 nm fluorescence scan, primary screen (AID 1106).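 Also: score merges emission near 667 nm with signal to noise over three replicate slides.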 To be noted: higher = more signal.
Dickkopf-related protein 1 (Homo sapiens), sequence (O94907 whole entry, looked up): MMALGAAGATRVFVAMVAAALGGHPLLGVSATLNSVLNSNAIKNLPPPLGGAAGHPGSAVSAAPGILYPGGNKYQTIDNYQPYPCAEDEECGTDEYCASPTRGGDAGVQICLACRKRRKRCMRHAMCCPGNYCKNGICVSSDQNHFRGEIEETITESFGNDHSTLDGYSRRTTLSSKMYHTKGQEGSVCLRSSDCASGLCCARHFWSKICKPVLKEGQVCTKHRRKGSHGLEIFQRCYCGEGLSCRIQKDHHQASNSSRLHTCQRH
For the compound `CC(C)(C)N1CC=CC23O[C@@H]4/C=C\CCCOC(=O)C4[C@H]2C(=O)N(CCCO)[C@@H]3C1=O` (stereo partly specified), the composite z-score was -1.07.
As for `Cc1ccc(S[C@]2(C(=O)NCCCN(C)C)CC(=O)N(C3Cc4ccccc4C3)[C@@H]2c2ccc(CO)cc2I)cc1`, the figure is -0.976; as for `CCOc1cc(C(O)C2C=CC3C(=O)N(c4ccccc4)C(=O)C3N2Nc2ccccc2F)ccc1O` (stereo unspecified), -0.344.
On to `Cc1ccc(F)cc1S(=O)(=O)N[C@H]1CCN(Cc2ccc(OC(C)C)cc2)C1`, for which the composite z-score was 0.577.
With `COC(=O)C(CC#Cc1ccc2c(c1)[C@]1(C(=O)N2)[C@H](c2ccc(OCCO)cc2)N2[C@H](c3ccccc3)[C@H](c3ccccc3)OC(=O)[C@H]2[C@@H]1C(=O)N1CCCCCCC1)C(=O)OC`, the composite z-score is 2.14.
Turning to `[N-]=[N+]=Nc1ccccc1C[C@]1(C(=O)N2CCOCC2)N=C(c2ccc(OCCCO)cc2)O[C@H]1c1ccccc1N=[N+]=[N-]`, the composite z-score was 1.42.
For `O=C(NC1CC1)[C@@H]1c2ccccc2C(=O)N(Cc2ccc(OC(F)(F)F)cc2)[C@H]1c1ccc(CO)cc1`, the composite z-score was 0.864.
The compound `CN(C)CCCC[C@@H]1NC(=O)[C@H]2C[C@@H](C(=O)O)[C@@H](c3ccc(O)cc3)N2C1=O` registered a composite z-score of 2.03.
In the case of `CO[C@H]1O[C@H](CO)[C@@H](OC(=O)Nc2ccccc2)[C@H](OC(=O)Nc2ccccc2)[C@H]1OC(=O)Nc1ccccc1` it was 0.183; in that of `[N-]=[N+]=NCc1ccccc1[C@@H]1OC(c2ccc(OCCCO)cc2)=N[C@]1(Cc1ccccc1N=[N+]=[N-])C(=O)O`, -0.075.
Turning to `CC(C)=CCCC(C)=CC(O)C1C=CC2C(=O)NC(=O)C2N1Nc1ccc(Cl)cc1Cl` (stereo unspecified), the composite z-score came to 0.153.
